HSF1 inhib = HSF1 inhibition | NIH3T3-HGL HSE-luciferase, MG132-induced, luminescence 8 h; hits give low values | activity change, negative = inhibition, % at 7.5 µM (by protocol) | hit rate 0.77% among 300,000 | AID 2098;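 active = more than half of replicate wells show activity change below -50%, luminescence cut by over half; inconclusive = some wells, but at most half, below -50%; inactive = no replicate well below -50%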;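 note: luciferase reports HSF-1 transcriptional activity via heat shock element; 0% = median of DMSO wells and -100% = zero luminescence signal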
esBAF inh = blocks esBAF chromatin remodeling in mouse ES cells | Bmi1-luciferase knock-in reporter, 24 h; 100% = twice the neutral-well signal | reporter increase, % at 12.5 µM | hit rate 2% among 350,000 | AID 602393; in the data active = activation above about 40%; inconclusive = no clear call, values can overlap the other calls;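 note: 0% = median of the plate's neutral control wells and 100% = double that signal; a rise in the Bmi1 reporter signal indicates esBAF inhibition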
Wnt bcat act = activates Wnt/beta-catenin signaling in a reporter cell assay. activation, % at 9.35 µM. AID 743398. hit rate 1.2% among 300,000. activator, plate reader; in the data active = activation above about 30%, passing the limit was not always enough; inconclusive = no clear call, values can overlap the other calls;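 note: 0% = neutral control wells and 100% = positive control wells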
MITF act = increases MITF-driven TRPM1 promoter luciferase signal. hit rate 0.75% among 300,000. SK-MEL-5 TRPM1-promoter luciferase, 24 h; % of positive control, neutral wells = 0. activation, % at 12.5 µM;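 active = mean activation of at least 80% with every replicate also reaching 80%; inconclusive = mean reaches 80% but some replicate falls short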;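 note: 0% = neutral control wells and 100% = parthenolide positive control wells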
HSF-1 act = increases HSF-1 driven luciferase reporter signal; NIH3T3-HGL HSF-1 luciferase reporter, MG132, 8 h; 100% = twice DMSO control signal; activation, % at 9 µM; hit rate 1.7% among 300,000; AID 504408;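 active = mean replicate activation of at least 50% with a set share of replicates each reaching 50%; inconclusive = only one of those two conditions met; inactive = mean below 50% and too few replicates reaching it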;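 note: 0% = median of the neutral control wells and 100% = twice that signal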
The depositor's hits bear a star; ? = inconclusive; . = no result shown. The list is not random: actives were taken first. Their share in the collection is about 3.9%.

SMILES	HSF1 inhib	esBAF inh	Wnt bcat act	MITF act	HSF-1 act
O=C(CC1CCCCC1)NC1CCCC1	-5	4	.	.	-5
C[C@H](CO)N1C[C@H](C)[C@@H](CN(C)C(=O)Nc2cccc3ccccc23)Oc2c(cccc2N(C)C)C1=O	.	5	.	.	.
COc1cc(O)sc1C=Nc1ccc(Cl)cc1	2	55*	15	6	18
CC(=O)c1ccc(NC(=O)C2CCN(S(=O)(=O)c3cccc4cccnc34)CC2)cc1	-62*	4	-3	3	-69
COc1cc(NC(=O)CSc2nnnn2-c2ccccc2)cc(OC)c1OC	-64*	.	.	-16	-73
COc1ccc(O)c(C(=O)CC(=O)c2ccc(F)cc2)c1	25	.	.	-19	35
Cc1cccc(NC(=O)C2CCN(S(=O)(=O)c3ccc4c(c3)NC(=O)CO4)CC2)c1C	24	-5	0	5	73*
COc1ccc(O)c(C(=O)c2cnn(C(=O)c3ccc(C)cc3)c2)c1	.	0	2	2	.
CCCNC(=O)OCCC12CC3CC(CC(C3)C1)C2	9	56*	?	59	17
CCNC(=O)C[C@H]1CC[C@@H]2[C@H](COC[C@H](O)CN2C(=O)Nc2ccc3c(c2)OCO3)O1	.	45*	.	.	.
O=[N+]([O-])c1ccc(-c2cn(-c3ccccc3F)c(=S)[nH]2)cc1	36	.	2	24	60*
CN1C(=O)c2cc(NC(=O)c3cncs3)ccc2OC[C@H]2O[C@@H](CC(=O)Nc3ccccc3F)CC[C@@H]21	.	0	.	.	.
c1ccc2c(c1)Cn1nnnc1-2	-30	-1	1	-2	-44
COc1ccc(OCCCCn2c(CO)nc3ccccc32)cc1	-54*	4	-1	-2	-65
COc1ccc(S(=O)(=O)N(C)C[C@H]2Oc3ccc(N(C)C)cc3C(=O)N([C@@H](C)CO)C[C@H]2C)cc1	.	-2	.	.	.
Cc1ccc(-n2nc(C(=O)c3ccccc3)n3c(=O)cc(-c4ccccc4)nc23)cc1	-1	84*	.	4	3
Clc1ccc2nc(CSc3nc4ccccc4o3)cn2c1	75	7	58*	.	100*
Cc1cc(C)c(NC(=O)COC(=O)Cn2nc(-c3ccccc3)oc2=O)c(C)c1	.	-4	-4	-4	.
CNc1cncc(-c2ccc(OC)cc2)n1	.	41*	2	.	.
c1ccc(SCc2cc(-c3ccccc3)no2)cc1	46	.	12	94*	67*
Nn1c(-c2cccs2)nc2sc3c(c2c1=O)CCCC3	44	28	.	26	70*
Cc1ccc(S(=O)(=O)N2Cc3ccccc3CC2C(=O)Nc2ccc3c(c2)OCO3)cc1 (configuration not stated)	14	66*	.	34	16
CC(=O)Nc1nnc(SCC(=O)c2ccc(F)cc2)s1	92	4	5	17	104*
CCc1nnc(NC(=O)c2ccc(Cl)nc2)s1	5	?	0	52	7
Cc1cc(C)n(/C(=C/N(C)C)C(=O)c2ccccc2)n1	-4	.	0	6	1
SMILES	HSF1 inhib	esBAF inh	Wnt bcat act	MITF act	HSF-1 act
CCC(C)(C)n1nnnc1C(c1cc2cc(C)cc(C)c2[nH]c1=O)N1CCCC1 (configuration not stated)	.	-4	.	-4	.
CCOc1ccc(NC(=O)c2cc3ccccc3cc2OC)cc1	22	?	12	30	75*
C[C@H](CO)N1C[C@H](C)[C@H](CN(C)CC2CC2)Oc2cc(-c3ccc(C#N)cc3)ccc2S1(=O)=O	.	-1	.	.	.
CCCN1[C@@H]2Cn3c(ccc(/C=C/c4ccccc4)c3=O)[C@H]1[C@@H](C(=O)NCC)[C@@H]2CO	.	2	.	.	.
CC(=O)c1ccc(-c2nc3ccccc3n2C)o1	19	55*	.	27	47
COCCNC(=O)c1cc(-c2ccc(-c3ccccc3)cc2)nc2ccccc12	35	47*	9	49	64*
Cc1ccc(S(=O)(=O)N[C@H]2C=C[C@H](CC(=O)NC3CCCCC3)O[C@H]2CO)cc1	.	5	.	.	.
N#Cc1cccc(-c2ccc3c(c2)[C@H]2[C@H](CCN2S(=O)(=O)c2cccc(F)c2)[C@H](CO)N3)c1	.	-3	.	.	.
COc1ccc(OCC(=O)NNC(=O)C(=O)Nc2cc(OC)ccc2OC)cc1	0	-5	0	-11	16
COc1c(O)cc2oc(-c3ccc(O)cc3)cc(=O)c2c1O	40	0	39*	41	44
CCC(CO)Nc1ccn2nc(-c3cc(OC)c(OC)c(OC)c3)cc2n1 (configuration not stated)	.	-6	0	.	.
CN(C)C(=O)C[C@H]1C[C@@H]2c3cc(NC(=O)Nc4ccccc4F)ccc3O[C@@H]2[C@@H](CO)O1	.	3	.	.	.
CCOc1ccc2nc(SCC(=O)N3CCCCCC3)c(C#N)cc2c1	13	2	.	.	-1
Cc1ccc(-c2csc(NC(=O)CSC3=NCCS3)n2)cc1	22	45*	22	.	23
O=C(N/N=C/c1cn(-c2ccccc2)nc1-c1cccs1)c1ccncc1	10	.	.	18	27
CC(=O)Nc1ccc(NC(=O)CSc2nnc(NC(=O)Cc3ccc(F)cc3)s2)cc1	-1	-7	4	9	4
O=C(Nc1cccc(Cl)c1)NC1CC2CCC1C2 (configuration not stated)	4	50*	9	19	27
COc1ccc(S(=O)(=O)N(C)C[C@@H]2Oc3c(NS(=O)(=O)c4cn(C)cn4)cccc3C(=O)N([C@@H](C)CO)C[C@H]2C)cc1	.	1	.	.	.
C/C(=N\NC(=O)c1cc2c(s1)CCC(C)C2)c1ccc[nH]1 (configuration not stated)	.	28	?	104*	.
COc1cc2nc(CSc3nc(-c4ccc(F)cc4)cs3)[nH]c(=O)c2cc1OC	21	-5	-3	10	67*
COCC(=O)Nc1ccc2c(c1)[C@@H]1C[C@@H](CC(=O)N[C@@H](C)c3ccccc3)O[C@@H](CO)[C@@H]1O2	.	4	.	.	.
CC(C)(C)c1ccc(C(=O)O/N=C(\N)c2ccccn2)cc1	-89*	-80	-12	-77	-90
O=C(N/N=C/c1ccccc1Cl)c1n[nH]c2c1CCCC2	-67*	.	-7	-64	-72
CCSc1nnc(NC(=O)c2ccccc2)s1	24	.	23	104*	30
O=C(COC(=O)c1cccnc1Cl)c1ccc(F)cc1	6	.	4	-2	22
Cc1ccccc1Nc1nc(N)nc(COC(=O)c2ccco2)n1	.	77*	-3	50	.
C[C@@H]1CCCCO[C@@H](CN(C)Cc2ccc(C(F)(F)F)cc2)[C@H](C)CN([C@H](C)CO)C(=O)c2cc(NC(=O)Nc3ccccc3)ccc2O1	.	5	.	.	.
